Binding signal data for one sequence are collected here from paper PMC7862700, “An all-to-all approach to the identification of sequence-specific readers for epigenetic DNA modifications on cytosine”.

Common to all, as to assay: DAPPL (digital affinity profiling via proximity ligation, sequencing); 10 mM Tris-HCl pH 7.5, 50 mM NaCl, 1 mM DTT, 4% glycerol, room temperature, 30 min; GST-TFs on glutathione beads, 16-mer random dsDNA library, 0.1% formaldehyde crosslink after washing; high values mean tight binding
In assay [1] the target is T1, FEV (Homo sapiens, UniProt Q99581 1-238).
T1 sequence: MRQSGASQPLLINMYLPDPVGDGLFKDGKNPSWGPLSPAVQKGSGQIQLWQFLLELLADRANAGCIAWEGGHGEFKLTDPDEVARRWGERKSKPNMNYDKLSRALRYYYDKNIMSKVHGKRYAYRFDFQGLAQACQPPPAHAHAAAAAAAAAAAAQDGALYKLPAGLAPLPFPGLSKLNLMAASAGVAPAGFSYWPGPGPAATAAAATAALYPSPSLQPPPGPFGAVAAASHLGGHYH
To be noted: protein: recombinant; tags: N-terminal GST; dsDNA, one strand shown. The essentials:
(§1)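 Binding signal is given per hexamer as its read frequency for a factor divided by its frequency in the tag-only sample. GST-fused human transcription factors were expressed in yeast, captured on glutathione beads, barcoded with DNA and pooled with that sample, then incubated with 200 nmole of a 16-mer random double-stranded DNA library in Tris/NaCl/DTT/glycerol buffer for 30 min at room temperature. The pools were then washed, crosslinked, proximity-ligated, amplified by PCR and sequenced on an Illumina NextSeq500.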

The target of assay [2] is ETV5 (Homo sapiens, UniProt P41161 1-510). The following applies: protein: recombinant; tags: N-terminal GST; dsDNA, one strand shown. The essentials: as §1
For assay [3], the target named is HSF1 (Homo sapiens, UniProt Q00613 1-529). To be noted: protein: recombinant; tags: N-terminal GST; chain copies: 3; dsDNA, one strand shown. The essentials: as §1
Assay [4] concerns the target T2, SPIC (Homo sapiens, UniProt Q8N5J4 1-248).
T2 sequence: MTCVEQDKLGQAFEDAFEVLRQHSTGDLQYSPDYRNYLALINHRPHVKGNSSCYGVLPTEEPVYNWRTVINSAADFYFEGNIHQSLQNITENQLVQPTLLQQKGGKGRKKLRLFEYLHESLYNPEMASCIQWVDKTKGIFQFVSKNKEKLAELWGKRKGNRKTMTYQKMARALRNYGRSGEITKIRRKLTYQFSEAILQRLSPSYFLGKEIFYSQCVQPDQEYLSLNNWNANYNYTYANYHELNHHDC
The following applies: protein: recombinant; tags: N-terminal GST; dsDNA, one strand shown. The essentials:
as §1

Assay [5] deals with ELF4 (Homo sapiens, UniProt Q99607 1-663). The following applies: protein: recombinant; tags: N-terminal GST; dsDNA, one strand shown. The method, boiled down:
as §1

Assay [6] concerns the target T3, ELK4 (Homo sapiens, UniProt P28324-2 1-405).
T3 sequence: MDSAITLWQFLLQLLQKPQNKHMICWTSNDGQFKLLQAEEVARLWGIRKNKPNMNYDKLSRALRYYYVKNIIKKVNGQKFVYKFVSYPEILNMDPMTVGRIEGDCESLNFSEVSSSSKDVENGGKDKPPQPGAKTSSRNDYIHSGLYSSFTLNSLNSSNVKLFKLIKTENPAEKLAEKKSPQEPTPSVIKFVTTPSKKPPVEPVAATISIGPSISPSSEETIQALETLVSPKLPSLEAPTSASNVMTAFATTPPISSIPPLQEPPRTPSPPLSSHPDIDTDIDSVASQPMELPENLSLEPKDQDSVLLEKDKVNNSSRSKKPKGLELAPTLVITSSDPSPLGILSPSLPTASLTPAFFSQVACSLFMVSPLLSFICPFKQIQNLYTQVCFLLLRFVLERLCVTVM
To be noted: protein: recombinant; tags: N-terminal GST; dsDNA, one strand shown. The method, boiled down: as §1

Assay [7] deals with T4, ETV2 (Homo sapiens, UniProt O00321 1-342).
T4 sequence: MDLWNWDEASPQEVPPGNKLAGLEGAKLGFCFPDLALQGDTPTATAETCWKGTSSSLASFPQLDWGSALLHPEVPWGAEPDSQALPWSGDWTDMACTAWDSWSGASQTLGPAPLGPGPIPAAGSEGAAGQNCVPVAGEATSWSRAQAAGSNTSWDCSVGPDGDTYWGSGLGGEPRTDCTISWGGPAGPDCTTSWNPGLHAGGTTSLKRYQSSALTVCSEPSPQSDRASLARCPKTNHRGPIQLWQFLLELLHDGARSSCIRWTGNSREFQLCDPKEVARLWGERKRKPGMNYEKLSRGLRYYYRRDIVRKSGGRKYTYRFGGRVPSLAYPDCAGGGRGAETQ
To be noted: protein: recombinant; tags: N-terminal GST; dsDNA, one strand shown. The essentials:
as §1

Assay [8] deals with T5, ELF3 (Homo sapiens, UniProt P78545 1-371).
T5 sequence: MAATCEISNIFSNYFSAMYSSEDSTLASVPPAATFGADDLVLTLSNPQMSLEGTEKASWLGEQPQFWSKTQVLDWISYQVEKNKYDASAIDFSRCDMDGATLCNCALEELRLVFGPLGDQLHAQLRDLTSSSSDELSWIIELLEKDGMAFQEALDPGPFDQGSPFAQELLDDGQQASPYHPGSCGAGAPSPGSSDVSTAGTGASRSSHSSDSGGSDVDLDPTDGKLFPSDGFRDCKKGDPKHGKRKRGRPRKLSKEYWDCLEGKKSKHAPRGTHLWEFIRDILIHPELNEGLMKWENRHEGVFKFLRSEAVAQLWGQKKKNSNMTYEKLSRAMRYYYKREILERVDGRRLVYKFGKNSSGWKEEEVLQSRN
The following applies: protein: recombinant; tags: N-terminal GST; dsDNA, one strand shown. The essentials: as §1

The target in assay [9] is CRX (Homo sapiens, UniProt O43186 1-299). The following applies: protein: recombinant; tags: N-terminal GST; dsDNA, one strand shown. The method, boiled down:
as §1

For assay [10], the target named is ETV1 (Homo sapiens, UniProt P50549 1-477). To be noted: protein: recombinant; tags: N-terminal GST; dsDNA, one strand shown. The method, boiled down:
as §1

Assay [11] deals with T6, ERF (Homo sapiens, UniProt P50548 1-548).
T6 sequence: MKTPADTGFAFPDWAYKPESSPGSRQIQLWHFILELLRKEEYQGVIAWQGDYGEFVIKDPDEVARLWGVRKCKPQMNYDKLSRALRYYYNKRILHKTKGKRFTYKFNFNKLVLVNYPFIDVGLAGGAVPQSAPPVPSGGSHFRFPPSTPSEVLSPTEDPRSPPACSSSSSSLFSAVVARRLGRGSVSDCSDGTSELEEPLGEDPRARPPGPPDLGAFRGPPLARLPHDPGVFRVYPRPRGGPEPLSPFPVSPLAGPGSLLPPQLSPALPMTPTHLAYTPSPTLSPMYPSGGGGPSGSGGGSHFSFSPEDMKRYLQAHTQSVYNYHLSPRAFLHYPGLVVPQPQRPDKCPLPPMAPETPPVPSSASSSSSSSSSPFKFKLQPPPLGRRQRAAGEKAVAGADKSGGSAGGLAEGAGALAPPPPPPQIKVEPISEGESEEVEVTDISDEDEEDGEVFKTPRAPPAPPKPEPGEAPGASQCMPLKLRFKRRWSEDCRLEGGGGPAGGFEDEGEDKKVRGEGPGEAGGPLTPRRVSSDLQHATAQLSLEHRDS
To be noted: protein: recombinant; tags: N-terminal GST; dsDNA, one strand shown. The essentials:
as §1

For assay [12], the target named is T7, ETV3L (Homo sapiens, UniProt Q6ZN32 1-361).
T7 sequence: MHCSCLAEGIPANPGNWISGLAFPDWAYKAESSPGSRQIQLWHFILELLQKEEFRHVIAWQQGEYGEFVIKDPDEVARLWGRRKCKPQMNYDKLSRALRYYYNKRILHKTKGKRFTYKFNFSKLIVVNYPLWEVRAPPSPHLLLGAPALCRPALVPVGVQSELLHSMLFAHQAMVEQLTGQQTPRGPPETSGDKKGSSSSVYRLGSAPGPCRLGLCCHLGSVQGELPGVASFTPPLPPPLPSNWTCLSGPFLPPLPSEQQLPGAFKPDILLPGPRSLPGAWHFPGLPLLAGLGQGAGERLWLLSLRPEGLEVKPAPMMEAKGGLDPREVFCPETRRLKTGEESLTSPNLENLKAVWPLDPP
To be noted: protein: recombinant; tags: N-terminal GST; dsDNA, one strand shown. The method, boiled down:
as §1

The target in assay [13] is T8, ETS2 (Homo sapiens, UniProt P15036 1-469).
T8 sequence: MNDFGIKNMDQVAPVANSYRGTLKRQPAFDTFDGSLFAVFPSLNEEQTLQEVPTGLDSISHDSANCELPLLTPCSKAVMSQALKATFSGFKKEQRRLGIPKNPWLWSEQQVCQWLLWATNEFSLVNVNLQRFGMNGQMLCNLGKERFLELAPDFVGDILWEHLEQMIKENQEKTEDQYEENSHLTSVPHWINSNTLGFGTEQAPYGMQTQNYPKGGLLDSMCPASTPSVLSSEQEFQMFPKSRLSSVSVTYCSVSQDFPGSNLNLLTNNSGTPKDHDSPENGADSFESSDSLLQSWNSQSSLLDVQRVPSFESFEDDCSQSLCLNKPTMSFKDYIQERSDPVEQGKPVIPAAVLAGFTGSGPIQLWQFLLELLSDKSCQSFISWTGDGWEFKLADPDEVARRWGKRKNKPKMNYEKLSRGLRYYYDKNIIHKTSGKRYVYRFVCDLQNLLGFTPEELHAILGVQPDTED
The following applies: protein: recombinant; tags: N-terminal GST; dsDNA, one strand shown. The method, boiled down:
as §1

For assay [14], the target named is T9, SPDEF (Homo sapiens, UniProt O95238 1-335).
T9 sequence: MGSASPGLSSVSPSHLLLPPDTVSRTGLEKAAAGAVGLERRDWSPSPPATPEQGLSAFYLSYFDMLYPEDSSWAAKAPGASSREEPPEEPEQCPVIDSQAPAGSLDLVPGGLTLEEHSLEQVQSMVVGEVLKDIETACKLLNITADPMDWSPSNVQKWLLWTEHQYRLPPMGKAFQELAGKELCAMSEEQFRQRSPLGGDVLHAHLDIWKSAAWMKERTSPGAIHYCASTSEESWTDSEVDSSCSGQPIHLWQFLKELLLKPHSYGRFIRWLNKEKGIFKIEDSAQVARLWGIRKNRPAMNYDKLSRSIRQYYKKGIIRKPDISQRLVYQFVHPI
To be noted: protein: recombinant; tags: N-terminal GST; dsDNA, one strand shown. The method, boiled down: as §1

The target in assay [15] is T10, ETV7 (Homo sapiens, UniProt Q9Y603 1-341).
T10 sequence: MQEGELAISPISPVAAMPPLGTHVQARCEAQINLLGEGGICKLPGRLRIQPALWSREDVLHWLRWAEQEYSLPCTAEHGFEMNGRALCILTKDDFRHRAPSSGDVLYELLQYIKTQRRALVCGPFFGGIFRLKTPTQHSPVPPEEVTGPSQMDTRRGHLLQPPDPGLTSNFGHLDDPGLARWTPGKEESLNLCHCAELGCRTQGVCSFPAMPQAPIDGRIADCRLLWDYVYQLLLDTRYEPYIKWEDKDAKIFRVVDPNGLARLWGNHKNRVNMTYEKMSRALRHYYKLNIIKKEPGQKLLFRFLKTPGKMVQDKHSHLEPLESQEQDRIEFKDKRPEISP
To be noted: protein: recombinant; tags: N-terminal GST; dsDNA, one strand shown. The essentials:
as §1

Assay [16] addresses T11, ELF5 (Homo sapiens, UniProt Q9UKW6-2 1-255).
T11 sequence: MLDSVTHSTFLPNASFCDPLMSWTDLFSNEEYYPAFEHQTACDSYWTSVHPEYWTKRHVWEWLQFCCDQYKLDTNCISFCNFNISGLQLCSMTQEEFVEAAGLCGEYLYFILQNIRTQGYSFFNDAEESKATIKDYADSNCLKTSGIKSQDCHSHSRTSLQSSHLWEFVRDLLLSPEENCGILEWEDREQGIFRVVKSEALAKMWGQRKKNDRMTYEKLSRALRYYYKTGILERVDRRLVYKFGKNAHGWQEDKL
The following applies: protein: recombinant; tags: N-terminal GST; dsDNA, one strand shown. The method, boiled down: as §1

Assay [17] addresses T12, ETV3 (Homo sapiens, UniProt P41162-2 1-143).
T12 sequence: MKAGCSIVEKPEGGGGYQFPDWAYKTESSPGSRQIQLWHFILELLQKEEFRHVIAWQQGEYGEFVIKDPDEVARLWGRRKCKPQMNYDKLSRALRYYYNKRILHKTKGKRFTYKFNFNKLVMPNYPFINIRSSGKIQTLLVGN
To be noted: protein: recombinant; tags: N-terminal GST; dsDNA, one strand shown. The essentials: as §1

Assay [18] addresses ETV6 (Homo sapiens, UniProt P41212 1-452). To be noted: protein: recombinant; tags: N-terminal GST; dsDNA, one strand shown. The method, boiled down:
as §1

Sequence of CRX (O43186 whole entry): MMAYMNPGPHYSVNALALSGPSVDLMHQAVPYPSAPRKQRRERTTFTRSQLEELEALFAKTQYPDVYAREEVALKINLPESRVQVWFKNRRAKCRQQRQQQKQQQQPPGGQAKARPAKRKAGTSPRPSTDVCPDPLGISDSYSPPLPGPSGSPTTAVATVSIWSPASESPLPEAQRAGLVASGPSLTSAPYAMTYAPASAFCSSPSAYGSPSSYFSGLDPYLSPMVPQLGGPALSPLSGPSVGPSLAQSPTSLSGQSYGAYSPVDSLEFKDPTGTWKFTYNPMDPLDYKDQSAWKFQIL
Sequence of ETV6 (P41212 whole entry): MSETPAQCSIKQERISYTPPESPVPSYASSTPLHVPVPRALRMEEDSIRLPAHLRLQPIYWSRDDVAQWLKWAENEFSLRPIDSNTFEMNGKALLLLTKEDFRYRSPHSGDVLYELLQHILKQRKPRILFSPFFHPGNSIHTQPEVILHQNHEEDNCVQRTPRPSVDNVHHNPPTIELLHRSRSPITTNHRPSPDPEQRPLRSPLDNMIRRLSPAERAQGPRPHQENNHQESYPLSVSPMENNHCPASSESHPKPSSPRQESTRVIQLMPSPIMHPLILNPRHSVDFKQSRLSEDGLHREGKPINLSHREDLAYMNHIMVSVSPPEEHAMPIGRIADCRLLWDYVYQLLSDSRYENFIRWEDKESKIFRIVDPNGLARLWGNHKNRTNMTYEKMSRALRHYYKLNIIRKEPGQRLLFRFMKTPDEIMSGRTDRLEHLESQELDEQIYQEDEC
Sequence of ETV5 (P41161 whole entry): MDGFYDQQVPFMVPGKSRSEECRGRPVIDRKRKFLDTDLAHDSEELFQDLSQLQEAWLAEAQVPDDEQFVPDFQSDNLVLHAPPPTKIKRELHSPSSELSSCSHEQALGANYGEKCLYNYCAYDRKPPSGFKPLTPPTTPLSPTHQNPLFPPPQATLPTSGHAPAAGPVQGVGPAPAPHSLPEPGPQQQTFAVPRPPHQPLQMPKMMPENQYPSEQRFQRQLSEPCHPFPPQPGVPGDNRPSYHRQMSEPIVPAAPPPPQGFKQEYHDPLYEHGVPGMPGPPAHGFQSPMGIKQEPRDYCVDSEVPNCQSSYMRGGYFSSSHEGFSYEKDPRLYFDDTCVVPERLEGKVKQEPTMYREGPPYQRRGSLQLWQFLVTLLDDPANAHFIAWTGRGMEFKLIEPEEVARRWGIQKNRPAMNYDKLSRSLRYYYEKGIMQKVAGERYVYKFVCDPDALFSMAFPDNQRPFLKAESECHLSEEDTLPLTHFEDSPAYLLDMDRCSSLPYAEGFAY
Sequence of ETV1 (P50549 whole entry): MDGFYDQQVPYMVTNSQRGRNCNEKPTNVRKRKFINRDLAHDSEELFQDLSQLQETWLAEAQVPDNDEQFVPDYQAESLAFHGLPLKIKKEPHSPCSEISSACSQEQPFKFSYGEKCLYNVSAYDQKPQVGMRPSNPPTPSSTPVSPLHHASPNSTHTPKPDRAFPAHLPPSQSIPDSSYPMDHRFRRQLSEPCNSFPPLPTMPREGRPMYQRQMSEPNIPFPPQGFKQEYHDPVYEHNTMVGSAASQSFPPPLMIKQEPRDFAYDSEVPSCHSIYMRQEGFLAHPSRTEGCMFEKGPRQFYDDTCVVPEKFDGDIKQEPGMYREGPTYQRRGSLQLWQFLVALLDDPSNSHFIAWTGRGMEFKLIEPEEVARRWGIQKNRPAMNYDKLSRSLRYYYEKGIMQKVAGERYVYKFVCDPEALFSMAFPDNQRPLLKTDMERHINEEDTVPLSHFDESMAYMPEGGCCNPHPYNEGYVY
Sequence of HSF1 (Q00613 whole entry): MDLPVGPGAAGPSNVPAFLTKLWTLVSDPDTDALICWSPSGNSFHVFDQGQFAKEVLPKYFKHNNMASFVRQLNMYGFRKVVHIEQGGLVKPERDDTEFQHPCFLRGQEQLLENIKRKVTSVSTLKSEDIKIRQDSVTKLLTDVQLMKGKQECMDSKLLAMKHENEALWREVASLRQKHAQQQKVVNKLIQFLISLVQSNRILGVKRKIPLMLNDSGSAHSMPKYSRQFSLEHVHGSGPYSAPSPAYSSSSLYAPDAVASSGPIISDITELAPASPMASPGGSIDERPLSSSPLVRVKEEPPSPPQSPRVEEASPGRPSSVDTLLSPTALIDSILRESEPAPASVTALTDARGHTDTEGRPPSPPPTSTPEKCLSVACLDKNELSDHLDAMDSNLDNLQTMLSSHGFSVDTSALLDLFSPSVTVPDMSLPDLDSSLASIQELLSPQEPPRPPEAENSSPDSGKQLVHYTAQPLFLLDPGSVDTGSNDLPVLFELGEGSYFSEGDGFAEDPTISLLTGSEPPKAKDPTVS
Sequence of ELF4 (Q99607 whole entry): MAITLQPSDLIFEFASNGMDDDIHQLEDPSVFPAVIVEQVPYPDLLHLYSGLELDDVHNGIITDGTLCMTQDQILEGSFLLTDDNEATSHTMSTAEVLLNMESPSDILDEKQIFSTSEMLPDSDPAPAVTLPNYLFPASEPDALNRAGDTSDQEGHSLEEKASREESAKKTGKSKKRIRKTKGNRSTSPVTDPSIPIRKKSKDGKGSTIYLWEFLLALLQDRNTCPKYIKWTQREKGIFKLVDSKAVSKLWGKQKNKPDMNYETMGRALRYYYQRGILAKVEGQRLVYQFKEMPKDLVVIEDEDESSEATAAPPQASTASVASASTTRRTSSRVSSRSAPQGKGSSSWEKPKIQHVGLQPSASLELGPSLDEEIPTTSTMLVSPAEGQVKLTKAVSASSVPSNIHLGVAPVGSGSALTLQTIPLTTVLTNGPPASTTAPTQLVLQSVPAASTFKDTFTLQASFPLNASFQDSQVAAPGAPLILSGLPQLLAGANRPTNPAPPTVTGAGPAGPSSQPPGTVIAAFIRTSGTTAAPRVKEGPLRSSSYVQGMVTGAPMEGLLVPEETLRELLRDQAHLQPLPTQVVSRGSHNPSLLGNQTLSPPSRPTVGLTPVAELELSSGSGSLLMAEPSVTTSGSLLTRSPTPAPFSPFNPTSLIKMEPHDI

ATGTTC: the binding signal in assay [1] was 1.15 fold enrichment (6-mer frequency, TF over GST control); in assay [2] it was 1.16 fold enrichment (6-mer frequency, TF over GST control); in assay [3] it was 2.33 fold enrichment (6-mer frequency, TF over GST control); in [4] it was 1.32 fold enrichment (6-mer frequency, TF over GST control); in assay [5], 1.22 fold enrichment (6-mer frequency, TF over GST control); in assay [6], 1.2 fold enrichment (6-mer frequency, TF over GST control). The binding signal is 1.14 fold enrichment (6-mer frequency, TF over GST control) in [7]; 1.15 fold enrichment (6-mer frequency, TF over GST control) in [8]; 1.22 fold enrichment (6-mer frequency, TF over GST control) in assay [9]; 1.3 fold enrichment (6-mer frequency, TF over GST control) in assay [10]; 1.27 fold enrichment (6-mer frequency, TF over GST control) in assay [11]; 1.31 fold enrichment (6-mer frequency, TF over GST control) in assay [12]. Further, the binding signal was 1.25 fold enrichment (6-mer frequency, TF over GST control) in assay [13]; 1.3 fold enrichment (6-mer frequency, TF over GST control) in assay [14]; 1.3 fold enrichment (6-mer frequency, TF over GST control) in assay [15]; 1.32 fold enrichment (6-mer frequency, TF over GST control) in assay [16]; 1.34 fold enrichment (6-mer frequency, TF over GST control) in [17]; 1.18 fold enrichment (6-mer frequency, TF over GST control) in assay [18].
